# ADAM10 inh: human ADAM10 inhibitors, primary screen, biochemical, QFRET, HTS; Disintegrin and metalloproteinase domain-containing protein 10 (Homo sapiens), O14672; recombinant ADAM10, EDANS/DABCYL FRET peptide cleavage, 3 h; inhibition, % at 7 µM; actives 0.62% (n = 370,000); AID 720582, 2013;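 active = inhibition above a per-campaign cutoff equal to the mean of compounds falling between control-based bounds plus 3 SD, cut at about 20% in these data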;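 note: 0% = DMSO wells while the 100% control is not disclosed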
# GC-B act: human GC-B receptor activators, primary screen, HEK293 GC-B cells, cGMP TR-FRET, EC30 CNP. Atrial natriuretic peptide receptor 2 (Homo sapiens), P20594. 0% at EC30 CNP, 100% saturating CNP. actives 0.11% (n = 370,000). AID 1920062, 2024. activation, % at 10 µM;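 active = activation at 10 µM reaching about 35% in either raw or pattern-adjusted values, limit read from the data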
# ADAM17 inh: ADAM17 inhibitors, primary screen, biochemical, QFRET | recombinant ADAM17, EDANS/DABCYL FRET peptide cleavage | inhibition, % at 6.95 µM | actives 0.83% (n = 370,000) | AID 720648, 2013;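 active = inhibition above the mean of compounds lying between control limits plus 3 SD, set per campaign, cut at about 8.5% in these data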;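 note: 0% = DMSO-only wells as the low control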
# NPR1 activator: GC-A stimulated cGMP production enhancers – HEK293 GC-A cells, cGMP TR-FRET, EC30 ANP, primary screen; Atrial natriuretic peptide receptor 1 (Homo sapiens), P16066; 0% at EC30 ANP, 100% saturating ANP; activation, % at 10 µM; AID 1671463, 2021; actives 0.14% (n = 370,000); in the data active = activation above about 40%
# FAS TE block: FAS thioesterase domain inhibitors, primary screen, biochemical, fluorescence intensity, uHTS | Fatty acid synthase (Homo sapiens), P49327 | recombinant FAS-TE, OMFH fluorogenic substrate, fluorescence endpoint | inhibition, % at 15 µM | actives 0.67% (n = 360,000) | AID 602261, 2012;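 active = compounds whose normalised, plate-corrected inhibition of enzyme fluorescence in the single-dose primary screen is 50% or more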;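 note: 0% = DMSO with enzyme and 100% = substrate without enzyme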
# FAS-TE conf: FAS thioesterase domain inhibitors, confirmation, biochemical, fluorescence intensity, single concentration. recombinant FAS-TE, OMFH fluorogenic substrate. shares compounds with FAS TE block. inhibition, % at 15 µM. AID 624325, 2012. actives 45% (n = 2,300);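 active = compounds inhibiting the enzyme by at least 50% at 15 µM in any one of the replicates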;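 note: 0% = enzyme with DMSO only and 100% = wells lacking enzyme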
# * = called active by the depositor; · = not tested or not shown. A selection: hits, their analogues and other compounds. The true share with any hit is near 2%.
SMILES,ADAM10 inh,GC-B act,ADAM17 inh,NPR1 activator,FAS TE block,FAS-TE conf
O=C(c1ccc(-n2cnnn2)cc1)N(C1CCCCC1)C1CCCCC1,6,3,-1,-1,2,·
CCCNC(=O)c1cc2c(c(-c3cccc(-c4ccc(F)cc4)c3)n1)[C@@H](CCO)N(S(=O)C(C)(C)C)C2 (some centres undefined),9,9,7,-1,7,·
CC(=O)N1CCc2cc(S(=O)(=O)NC3CCN(C(=O)CCl)CC3)ccc21,7,5,-2,1,·,·
COc1ccc(OC)c(S(=O)(=O)N2CCCC(C(=O)N3CCN(Cc4ccccc4)CC3)C2)c1 (centres undefined),-18,5,-2,2,·,·
O=C(c1ccoc1)N1CCC2(CC1)Oc1ccc(F)cc1C(=O)C21CC(c2ccc(Cl)cc2)=NO1 (centres undefined),0,-1,-3,-2,74*,22
COc1ccc(C2=NN(C(=O)CSc3nc(=O)n4cccc(C)c4n3)C(c3ccc(C)cc3)C2)cc1 (centres undefined),-12,2,-3,1,90*,35
COc1ccccc1-n1cnc2c(c1=O)c1nc3ccccc3nc1n2-c1ccc(C)cc1,-11,-10,-3,3,46,·
C=CC[C@@H](CC(=O)N(CCO)Cc1ccccc1)C(=O)N[C@@H](COC(=O)[C@@H](CC=C)Cc1ccc(F)cc1)Cc1c[nH]c2ccccc12,18,-5,8,-8,24,·
Cc1cccc(-n2cnc3c(sc4nc(N5CCOCC5)c5c(c43)CCCC5)c2=O)c1,-27,12,-9,10,66*,6
C=CCC[C@H](Cc1ccc(F)cc1)C(=O)OC[C@H](Cc1c[nH]c2ccccc12)NC(=O)[C@@H](CC=C)CC(=O)N[C@@H](CO)Cc1ccccc1,-2,2,-4,-7,1,·
COc1ccc(/C=N/Nc2nc(Nc3ccccc3)nc(N3CCCCC3)n2)c(OC)c1,4,-3,1,7,50*,23
COc1ccc(C)cc1NC(=O)c1nnn(Cc2cc(C)ccc2C)c1N,-11,7,-3,2,9,·
Cc1ccn2c(=O)nc(SCC(=O)N3N=C(c4cccs4)CC3c3ccc(F)cc3)nc2c1 (centres undefined),-6,-3,-7,-4,54*,46*
COc1ccc([N+](=O)[O-])cc1NC(=O)N(C)Cc1ccco1,6,1,0,1,51*,42*
O=C(COC(=O)c1cc([N+](=O)[O-])ccc1N1CCOCC1)Nc1cc(F)ccc1F,-1,5,-5,8,85*,51*
Cc1ccc(S(=O)(=O)c2nnn3c2nc(N2CCN(c4ccccn4)CC2)c2ccccc23)cc1C,7,4,-3,1,53*,0
Cn1c(=O)c2[nH]c(COc3ccc(C(C)(C)C)cc3)nc2n(C)c1=O,·,·,·,·,69*,70*
C[C@H]1C(=O)CC[C@@]23CCCN2C(=O)CCC[C@@H]13,-8,3,-8,1,·,·
CCCN(CC(=O)Nc1ccc(F)c(F)c1F)C(=O)c1cc([N+](=O)[O-])ccc1N1CCOCC1,-6,2,-4,-5,54*,52*
O=C(NN1C(=O)c2ccccc2NC1c1ccccn1)c1ccc([N+](=O)[O-])cc1 (centres undefined),-6,-2,-1,1,42,·
CCOC1=C2[C@H](c3ccccc3)N(S(=O)(=O)c3ccc(C)cc3)C(C(C)(C)C)[C@H]2C(C#N)(C#N)C(C#N)(C#N)C1 (some centres undefined),6,-8,4,-17,78*,12
Cc1nc2cc(C(=O)N3CCN(C(=O)OCc4ccccc4)CC3)ccc2n1C1CCCC1,8,-8,0,-1,·,·
CC1CCN(C(=S)SCc2nc(N)nc(Nc3ccccc3)n2)CC1,1,3,1,0,20,·
COc1ccc2c(c1)OC[C@H]1[C@H]2N2C(=O)CN(Cc3ccc(F)cc3)C(=O)[C@@]2(C)[C@H]1c1ccccc1,18,-10,6,-3,61*,41
Cc1nc2ccccn2c1P(=O)(c1ccccc1)c1ccccc1,0,-15,-3,-13,·,·
SMILES,ADAM10 inh,GC-B act,ADAM17 inh,NPR1 activator,FAS TE block,FAS-TE conf
Cc1[nH][nH]c(=O)c1C(c1ccc(-c2cccc(Cl)c2)o1)c1c(C)[nH][nH]c1=O,·,·,·,·,54*,38
CC(C)CC1NC(=O)c2cc3ccccc3cc2-n2c1nc1cc(Cl)ccc1c2=O (centres undefined),-8,1,-2,-5,82*,17
C[C@@H]1COc2cc(Br)ccc2S(=O)(=O)N1Cc1cn(Cc2ccccc2)nn1,5,-1,2,-4,·,·
O=C(c1cccc(S(=O)(=O)N2CCCC2)c1)c1cccc(S(=O)(=O)N2CCCC2)c1,3,3,1,2,54*,48*
N#CC(C#N)=C1SC(=Nc2ccccc2)C(=Nc2ccccc2)N1c1ccccc1,3,-1,2,0,57*,37
COC(=O)[C@]12C[C@H](CC(=O)N3CCN(C(=O)c4ccco4)CC3)C(=O)N(CCC3=CCCCC3)C1=C[C@H](C1CCCC1)O[C@@H]2C,6,-2,1,-4,·,·
COc1cccc(NC(=O)C2CCCN2C(=O)NCc2ccccc2OC)c1 (centres undefined),-6,0,-4,0,·,·
O=C(NCC1CCCCC1)C12CN(Cc3ccccc3)CC1C(c1cccc([N+](=O)[O-])c1)=NO2 (centres undefined),-5,0,-2,-4,54*,30
O=C(/C=C/c1cccc([N+](=O)[O-])c1)N1CCN(S(=O)(=O)c2cccs2)CC1,0,-6,-4,-12,77*,83*
O=C1OC(c2ccccc2)=NC12CC2c1ccc(Cl)cc1 (centres undefined),6,-9,3,-14,90*,97*
CCOC(=O)C1CCN(C(=O)COc2ccc([N+](=O)[O-])cc2)CC1,-5,1,-2,4,59*,67*
O=C(NCCc1ccccc1)C(c1cccs1)N(C(=O)CCl)c1ccc(Cl)cc1 (centres undefined),1,-15,1,-47,56*,54*
O=C(Nc1ccc(C(O)(C(F)(F)F)C(F)(F)F)cc1)c1c(F)cccc1F,8,-7,2,-3,·,·
Cc1ccc2c(c1)[C@H]1[C@H](CO2)[C@H](c2ccccc2)[C@]2(C)C(=O)Nc3cc(Cl)ccc3C(=O)N12,·,·,·,·,93*,30
CCN1CCCCC(NC(=O)c2ccc(F)cc2)C1=O (centres undefined),-7,11,-7,10,·,·
COC(=O)c1ccc(CSc2nnc(CS(=O)Cc3ccc(Br)cc3)n2-c2ccccc2)cc1 (centres undefined),3,-12,5,-9,19,·
CCN(CC)c1c2c(nc3ncnn13)CCCC2,-6,-1,0,5,·,·
